# In PubChem BioAssay AID651640 (Broad Institute, 2012):
# Several values for one entry are separate records, joined by “and”; a condition that tells them apart may be missing. Equal entries are not always repeated. In all, about 350,000 compounds went through this assay and about 6,000 (1.7%) were called active. Roughly 5% stayed inconclusive and do not appear here. No stated cut-off is given here; in the data, active means CPE inhibition above about 20% (passing the limit was not always enough); inconclusive means no clear call, values can overlap the other calls; tested in BHK-21 cells. The list comes from a sample in which actives are over-represented; it also holds similar structures and randomly drawn compounds. Some compounds were tested as several samples or in several runs, with calls that do not always agree.
# Assay: inhibitors of DENV2 cytopathic effect, primary screen, cell-based, plate reader, single concentration (AID 651640);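 further: 0% = median of neutral control wells and 100% = median of positive control wells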
# Details: DENV2-infected cells, cytopathic effect rescue, at 9.99 µM, stronger effect = higher value
row,SMILES,CPE inhibition
1,O=C(NC1CCCCC1)C1CCCN(S(=O)(=O)c2ccc(Br)s2)C1 (stereo not drawn),2.35% (inactive)
2,CN(C)CC#Cc1ccc([C@H]2[C@@H](CO)N(C(=O)C3CCC3)[C@H]2C#N)cc1,87.1% (active)
3,COc1ccc(S(=O)(=O)Nc2cccc3c2O[C@H](CN(C)S(=O)(=O)c2ccc(OC)cc2)[C@@H](C)CN([C@H](C)CO)C3=O)cc1,21.2% (active)
4,COc1ccc(C2(C)NC(=O)N(CC(=O)c3ccc4c(c3)OCO4)C2=O)cc1 (stereo not drawn),53.4% (active)
5,C[C@@H]1CCCCO[C@H](CN(C)Cc2ccccc2)[C@H](C)CN([C@@H](C)CO)C(=O)c2cc(NC(=O)Nc3cccc4ccccc34)ccc2O1,-25.3% (inactive)
6,COc1ccc2c3c([nH]c2c1)[C@@H](CO)N(Cc1nccs1)CC31CCN(C(=O)C2CCCC2)CC1,-11.8% (inactive)
7,O=C(c1ccccc1)N1C[C@H]2[C@@H](c3ccccc31)[C@H](CO)N2Cc1ccccc1F,-4.2% (inactive)
8,COc1ccccc1CC1(C)C(=O)Nc2ccc(OC(F)(F)F)cc21 (stereo not drawn),0.818% (inactive)
9,O=C(C[C@H]1CC[C@H]2[C@@H](COC[C@H](O)CN2Cc2nccs2)O1)NCc1ccc(Oc2ccccc2)cc1,3.47% (inactive)
10,Cc1noc(C)c1S(=O)(=O)N(C)C[C@@H]1OCCCC[C@@H](C)Oc2ccc(NS(=O)(=O)c3ccccc3)cc2C(=O)N([C@H](C)CO)C[C@@H]1C,-8.98% (inactive)
11,C[C@@H]1CN([C@H](C)CO)C(=O)c2cccc(NC(=O)Nc3ccc(F)cc3)c2O[C@@H]1CN(C)C(=O)Nc1ccc(C(F)(F)F)cc1,2.25% (inactive)
12,COc1ccc(S(=O)(=O)Nc2cccc3c2O[C@H](CN(C)C(=O)NC(C)C)[C@H](C)CN([C@H](C)CO)C3=O)cc1,-8.19% (inactive)
13,COc1ccccc1Cc1c(-c2ccc(F)cc2)nc2ccc(C)cn12,-9.92% (inactive)
14,CO[C@H]1CN(C)C(=O)c2cc(NC(=O)C3CC3)ccc2OC[C@@H](C)NC[C@H]1C,-4.67% (inactive)
15,O=C(O)C1CCCCC1C(=O)N1CCN(S(=O)(=O)c2ccc(F)cc2)CC1 (stereo not drawn),70.6% (active)
16,C[C@H]1CN([C@@H](C)CO)C(=O)c2cc(Br)cnc2O[C@@H]1CN(C)C(=O)c1ccccc1F,2.37% (inactive)
17,CCc1cnc(N2[C@H](C#N)[C@H](c3ccc(C4=CCCC4)cc3)[C@@H]2CO)s1,42.6% (active)
18,CCNC[C@@H]1[C@@H](c2ccccc2)[C@@H](CO)N1C(=O)Cc1ccccn1,-0.972% (inactive)
19,COc1ccc(Cn2cc(CN3CCS(=O)(=O)N(Cc4ccc(-c5cccc(Cl)c5)cc4)C(C)C3=O)nn2)cc1 (stereo not drawn),3.05% (inactive)

row,SMILES,CPE inhibition
1,CO[C@H]1CN(C)C(=O)c2ccc(NC(=O)c3cccc(F)c3)cc2OC[C@@H](C)N(C(C)=O)C[C@@H]1C,-2.36% (inactive)
2,CCC1(CC)NC(=O)N(Cc2nc3ccccc3s2)C1=O,-2.84% (inactive)
3,CCC(=O)N1[C@@H](CO)[C@@H]2c3ccccc3N(C(=O)c3ccccc3F)C[C@@H]21,26.9% (active)
4,CC(C)C(=O)Nc1ccc2c(c1)C(=O)N(C)[C@@H]1CC[C@@H](CC(=O)NCCc3ccccc3)O[C@H]1CO2,19% (inactive)
5,O=C(NCC[C@H]1CC[C@@H](NC(=O)c2ccncc2)[C@@H](CO)O1)Nc1ccc(Cl)cc1,3.84% (inactive)
6,CN1[C@@H]2CN(C(=O)C3CCCCC3)c3ccccc3[C@@H]2[C@@H]1CO,-5.31% (inactive)
7,COc1cccc(-c2ccc3c(c2)O[C@H](CN(C)C(=O)C2CCOCC2)[C@H](C)CN([C@H](C)CO)S3(=O)=O)c1,-2.8% (inactive)
8,C[C@@H]1CCCCO[C@@H](CN(C)S(C)(=O)=O)[C@@H](C)CN([C@@H](C)CO)C(=O)c2cc(NS(=O)(=O)c3ccc(Cl)cc3)ccc2O1,-9.73% (inactive)
9,COc1ccc(NC(=O)N(C)C[C@@H]2OCCCC[C@H](C)Oc3ccc(NC(=O)c4ccccc4)cc3C(=O)N([C@H](C)CO)C[C@H]2C)cc1,-12.7% (inactive)
10,COc1ccccc1NC(=O)N[C@H]1CC[C@@H](CC(=O)N[C@@H](C)c2ccccc2)O[C@H]1CO,3.47% (inactive)
11,CC(C)(C)[C@H]1C=C(C(=O)NCc2ccccc2)O[C@@H](OCc2ccc(CO)cc2)C1,51.1% (active) and -3.51% (inactive)
12,C[C@H]1CN([C@@H](C)CO)C(=O)c2cc(C3=CCCC3)cnc2O[C@@H]1CN(C)C(=O)c1ccccc1,-6.29% (inactive)
13,CNC[C@@H]1Oc2cc(C#CC3(O)CCCC3)ccc2S(=O)(=O)N([C@@H](C)CO)C[C@H]1C,12.4% (inactive)
14,CC(=O)N[C@@H]1CC[C@@H](CCNC(=O)C2CC2)O[C@H]1CO,1.82% (inactive)
15,COc1ccc(S(=O)(=O)N(C)C[C@@H]2Oc3ccc(NC(=O)Nc4c(C)noc4C)cc3C(=O)N([C@H](C)CO)C[C@@H]2C)cc1,-4.21% (inactive) and 6.91% (inactive)
16,C[C@H](CO)N1C[C@H](C)[C@H](CN(C)C)Oc2ncc(C#Cc3ccc(F)cc3)cc2C1=O,-5.08% (inactive) and 2.36% (inactive)
17,CC(C)(C)OC(=O)C[C@@H]1C/C=C\C[C@@H](CC(=O)N[C@H](CO)Cc2ccccc2)C(=O)NCCOC1=O,-7.88% (inactive)
18,C[C@H]1CN([C@@H](C)CO)C(=O)c2cccc(NC(=O)Nc3ccccc3)c2O[C@@H]1CN(C)S(=O)(=O)c1ccc(F)cc1,13.7% (inactive)
19,COc1cccc(CNC(=O)CCN2C(=S)NC(C)(C)CC2C)c1 (stereo not drawn),8.33% (inactive)
